From PubChem
The list is not random: actives were taken first. Their share in the collection is about 2%.
INS promoter inh: TRM-6 insulin promoter activity inhibition | TRM-6 cells (human fetal islet line), insulin promoter-eGFP reporter, imaging; reporter expression induced with tamoxifen | inhibition, % at 2 µM | 130,000 tested, 0.9% active | AID 1273;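 active means inhibition above the mean plus 3 SD, with well images judged a real hit on visual review, cut at about 60% in these data, passing the limit was not always enough; inconclusive means inhibition over the cutoff but images rejected on review; inactive means inhibition not above the cutoff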
Ins promoter up: MIN6 insulin promoter up-regulation; MIN6 insulin promoter-GFP reporter, high-content imaging; active compounds read high; 190,000 tested, 0.3% active; z-score at 5 µM;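 active means z-score above 3 at 5 µM with at least 500 cells counted in the well; inconclusive means wells under 500 cells, flagged as cytotoxic or low count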
PERK inh: human PERK inhibition, primary cell-based screen | CHO PERK-DD fusion, SEAP luminescence translation reporter | AID 1416 | 220,000 tested, 0.17% active | inhibition, % at 5.6 µM;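 active means inhibition above the mean inhibition of all tested compounds plus 3 SD, set separately per screening campaign, cut at about 2.9% in these data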;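 further: PERK kinase domain activated by AP20187 dimerizer at 100 nM; 0% = DMSO with dimerizer and 100% = rapamycin at 8.4 µM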
eIF4E-4G inh: blocks eIF4E binding to eIF4G | 220,000 tested, 0.37% active | TR-FRET eIF4E-eIF4GI(517-606) binding, 2 h | inhibition, % at 21.7 µM;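 active means inhibition above about 30%, limit read from the data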;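 further: 0% = full FRET control wells and 100% = background wells lacking eIF4GI fragment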
Autophagy mod: modulators of autophagy | MEF GFP-LC3 puncta imaging; test concentration mostly 10 µM | calls only at 10 µM (by protocol) | 190,000 tested, 0.98% active | AID 463193;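 active means percentage of spot-positive cells more than 3 SD above its plate mean, without a fluorescence outlier flag or 80% toxicity; inconclusive means no clear call, values can overlap the other calls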;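 further: spot-positive cell cutoff set from DMSO-treated cells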
An asterisk follows results filed as active; i = inactive; ? = inconclusive; / = no result given; + = active, no number; ! = not confirmed by another sample.

SMILES	INS promoter inh	Ins promoter up	PERK inh	eIF4E-4G inh	Autophagy mod
Cc1ccccc1NC(=O)CSC(N)=O	/	-0.13	3.1*	-2.8	i
OCC1CCCN(C(=S)Nc2ccc(Nc3ccccc3)cc2)C1 (centres undefined)	/	-0.45	0.5	-2.1	i
NS(=O)(=O)c1ccc(NC(=O)c2ccc3nccnc3c2)cc1	/	-0.08	1.5	93.6*	/
CCOc1ccc(C2C(C(=O)c3cccs3)=C(O)C(=O)N2Cc2cccnc2)cc1 (centres undefined)	-50.0	-0.48	1.7	4.5	+
O=C(Cc1ncc(C(F)(F)F)cc1Cl)Nc1ccc(F)cc1	6.7	0.36	0.3	-1.7	i
C/C(CC(=O)Nc1ccc(C)c(Cl)c1)=N\NC(=O)c1ccncc1	-66.7	0.63	1.6	1.7	i
Cc1nc(NCCN2CCOCC2)c2oc3ccccc3c2n1	57.1	-0.71	-0.1	-0.8	i
Cc1cc(C)c(C#N)c(SC(F)F)n1	53.5	-0.06	1.4	-3.0	i
CCCCN1C(=O)C2(NNc3ccccc3O2)c2ccccc21 (centres undefined)	-170.0	/	-0.3	0.0	i
COc1ccc(C2C=C(c3ccccc3)Nc3nc(CCCO)nn32)cc1 (centres undefined)	23.7	0.07	-0.4	-2.1	i
COc1ccccc1S(=O)Cc1ccc(C(=O)O)o1 (centres undefined)	/	/	0.1	-3.9	i
COc1ccc(OC)c(-c2csc(N(CC3CCCO3)C(=O)C3CCCCC3)n2)c1 (centres undefined)	/	-0.14	-1.4	1.6	+
COC(=O)c1c(NC(=O)COC(=O)[C@@H](NS(=O)(=O)c2cccc(Cl)c2)C(C)C)sc2c1CCC2	-15.4	-0.78	-0.8	-10.8	+
CCCS(=O)(=O)N1CCN(S(=O)(=O)c2ccccc2)CC1	-17.2	0.18	-0.6	63.5*	i
CCCS(=O)(=O)Nc1ccc2cn[nH]c2c1	/	-1.08	2.3	0.6	i
CN(C)C(/C=C/Nc1ccc(Br)cc1)=C(C#N)C#N	/	-0.47	1.4	1.6	i
Cn1c(=O)[nH]c(=O)c2c1nc(CN1CCN(c3cccc(Cl)c3)CC1)n2CCCc1ccccc1	/	-0.6	0.6	2.0	i
O=C(Nc1ccc2nc(-c3ccco3)[nH]c2c1)c1ccco1	82.1*	0.96	0.0	8.3	i
COC(=O)C1=C(C)NC(=S)N(C(C)=O)C1c1ccc(OC)c(OC)c1 (centres undefined)	/	-0.08	0.2	9.5	i
Cc1ccc(C)c2[nH]c(=O)c(CN(CCN3CCCC3)C(=O)Nc3cccc(Cl)c3)cc12	-2.9	/	-1.8	6.9	+
CCOC(=O)Cc1csc(NC(=O)CC(C)(C)C)n1	26.3	0.09	0.7	1.3	i
O=C(Nc1cccc(S(=O)(=O)NC2=NCCC2)c1)c1cc(-c2ccco2)nc2ccccc12	/	-0.41	3.2*	47.9*	/
O=C(O)[C@H]1CCCC[C@H]1C(=O)NCCNC(=O)[C@@H]1CCCC[C@@H]1C(=O)O	100.0*	0.51	0.7	2.6	i
Clc1ccc2c(NCc3ccco3)ncnc2c1	78.6*	/	0.0	-4.4	i
Cc1ccc(S(=O)(=O)NC(=O)Nn2c(C)nnc2C)cc1	7.9	-0.05	0.8	0.7	i
SMILES	INS promoter inh	Ins promoter up	PERK inh	eIF4E-4G inh	Autophagy mod
N#CC1=C(N)N2C(=C(C#N)C1c1ccccc1)Sc1ccccc12 (centres undefined)	/	/	0.8	-15.0	+
CCOc1ccc(CNC(=O)CCn2c(=O)oc3ccccc32)cc1	-6.5	3.4*	0.2	3.6	i
CC1(C)CC(C(CC(=O)N2CCCC2)Cc2ccccc2)CCO1 (centres undefined)	/	0.86	0.6	3.5	/
Cc1ccc(NC(=O)N(Cc2ccc3c(c2)OCO3)Cc2cc3cc4c(cc3[nH]c2=O)OCCO4)cc1	-15.2	-5.39	-0.3	0.7	+
CCCCOCCCn1c(-c2ccco2)nc2nc3ccccc3nc21	-56.2	-0.17	-1.6	54.1*	i
COCCNC(=O)/C=C/c1c(Cl)cccc1Cl	71.4*	0.79	0.0	-2.6	i
Cc1csc2nc(CNC(=O)CCC(=O)O)cn12	0.0	-0.2	3.4*	-0.8	i
Cc1cc(N2CCCC2)ccc1/C=C1\NC(=S)N(C)C1=O	/	/	1.3	5.1	+
COCc1cc(/C=N\NC(=O)Cc2ccc(OC)cc2)ccc1OC	50.0	0.39	1.1	-0.2	i
COC(=O)c1sc2nc(C)cc(-c3ccccc3)c2c1N	/	/	0.5	-3.5	i
Cc1cc(C(=O)CCl)c(C)n1CCc1ccc(F)cc1	100.0*	0.24	0.4	1.3	i
Clc1cncc(Cl)c1N/N=C/c1ccncc1	62.5*	-0.24	1.1	1.4	i
COc1ccc(CCNC(=O)CCc2ccc(S(=O)(=O)NC(C)C)cc2)cc1	71.4*	-0.57	-0.5	2.5	i
O=[N+]([O-])c1ccc(C2=Nn3cnnc3SC2)cc1	/	0.64	1.1	62.4*	/
CCOc1ccc(C2C(C(=O)c3cccs3)=C(O)C(=O)N2Cc2cccnc2)cc1OC (centres undefined)	42.9	/	1.5	-2.8	i
CCOc1ccc2nc(N3C(=O)/C(=C/c4ccc(Cl)cc4)NC3=S)sc2c1	/	0.76	1.0	25.5	+
COc1ccc(Nc2ncnc3c2cnn3-c2ccccc2)cc1OC	/	1.52	1.4	-2.7	/
CC(C)Cc1cc(C(=O)NCc2cccnc2)no1	/	0.45	0.6	-1.8	i
COc1ccccc1N=c1oc2c(OC)cccc2cc1C(=O)NCc1ccco1	/	-1.6	-0.1	-7.0	i
Cc1ccc(C(=O)c2cc([N+](=O)[O-])ccc2N2CCCCC2)c(C)c1	-148.4	-1.32	0.4	-0.2	i
CCc1cccc(C)c1NC(=O)Nc1ccc2c(c1)OCO2	/	-0.18	3.5*	-1.3	i
COC(=O)/C(C#N)=C/c1ccc(OC(=O)c2ccccn2)cc1	21.4	1.06	1.1	7.8	i
c1ccc(C2CCC(N3CCNCC3)CC2)cc1 (centres undefined)	/	/	-0.4	-33.5	i
O=C1N=C(N2CCOCC2)S/C1=C/c1ccc(-c2ccc(F)cc2)o1	/	-0.53	-0.9	9.4	i
Cc1nc(-c2cccc(NS(=O)(=O)c3ccc4ccccc4c3)c2)cs1	-21.6	-0.45	0.8	4.5	i
CCOC(=O)c1ccc(NC(=O)/C=C/c2cccs2)cc1	/	0.18	0.4	-4.6	+
COCCn1nnnc1CN(CCc1ccc(OC)c(OC)c1)Cc1cc2ccc(C)cc2[nH]c1=O	/	-0.06	-1.3	-11.6	+
COc1cccc(C(=O)NC2=NCCS2)c1	75.0*	/	1.0	-6.7	i
N=c1c2c(n(Cc3ccc([N+](=O)[O-])cc3)c3c1CCC3)CCCC2	25.6	-3.48	1.0	1.7	+
